# From PubChem BioAssay (NCI)
# This is part of a sample that, as a whole, favours compounds with a hit. Of some 83,000 tested, about 20% had one in any assay.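 Testing used 96-well plates and a 48-hour single-concentration exposure. Example: -40 means 40% of the starting cells died.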 Values without a mark were called inactive. Activity calls are given as the source filed them. Rule for the calls: active = growth percent below 10; inactive = the rest.
# How the values were obtained:
# Experiment in all cases: NCI-60 one-dose screen, 48 h (100 = growth as untreated, 0 = no growth, -100 = all killed)
# Settings in all cases: 10 µM
# SK-MEL-2 melanoma = tested on: SK-MEL-2 melanoma
# SN12C renal = tested on: SN12C renal
# UO-31 renal = tested on: UO-31 renal
# TK-10 renal = tested on: TK-10 renal
# ACHN renal = tested on: ACHN renal
# CAKI-1 renal = tested on: CAKI-1 renal
# A498 renal = tested on: A498 renal
# CCRF-CEM leukemia = tested on: CCRF-CEM leukemia
# MOLT-4 leukemia = tested on: MOLT-4 leukemia
# SR leukemia = tested on: SR leukemia
# RPMI-8226 leukemia = tested on: RPMI-8226 leukemia
# OVCAR-8 ovarian = tested on: OVCAR-8 ovarian
# OVCAR-5 ovarian = tested on: OVCAR-5 ovarian
# OVCAR-4 ovarian = tested on: OVCAR-4 ovarian
# SK-OV-3 ovarian = tested on: SK-OV-3 ovarian
# IGROV1 ovarian = tested on: IGROV1 ovarian
# OVCAR-3 ovarian = tested on: OVCAR-3 ovarian
# HS 578T breast = tested on: HS 578T breast
# NCI/ADR-RES ovarian = tested on: NCI/ADR-RES ovarian
Structure (SMILES),growth (SK-MEL-2 melanoma),growth (SN12C renal),growth (UO-31 renal),growth (TK-10 renal),growth (ACHN renal),growth (CAKI-1 renal),growth (A498 renal),growth (CCRF-CEM leukemia),growth (MOLT-4 leukemia),growth (SR leukemia),growth (RPMI-8226 leukemia),growth (OVCAR-8 ovarian),growth (OVCAR-5 ovarian),growth (OVCAR-4 ovarian),growth (SK-OV-3 ovarian),growth (IGROV1 ovarian),growth (OVCAR-3 ovarian),growth (HS 578T breast),growth (NCI/ADR-RES ovarian)
Cc1nc2scc(-c3ccc(Cl)cc3)n2c(=O)c1CCN1CCOCC1,105%,94%,57.5%,142%,89.4%,84.6%,119%,93.6%,78.1%,81.4%,93.5%,104%,116%,95.1%,94.1%,79.2%,104%,106%,108%
COc1ccc(S(=O)(=O)Nc2cc(/C=C\c3cc(OC)c(OC)c(OC)c3)ccc2OC)cc1,5.84% (active),15.6%,24.6%,39.6%,18.7%,26%,-19.2% (active),15.4%,8.46% (active),10.2%,7.64% (active),9.01% (active),30.7%,34.4%,11.8%,13.6%,-19.8% (active),10.6%,11%
Cc1cc(C)c(C(=O)OC(C)CNC2CCCCC2)c(C)c1 (stereo unspecified),95%,100%,68.6%,92%,97.8%,97%,92.1%,89.7%,84.7%,81.6%,92.9%,101%,59.2%,101%,96.7%,101%,98.5%,100%,92.3%
CCOC(=O)c1sc(Nc2ncccn2)nc1-c1ccccn1,60.4%,92%,62.4%,102%,88.4%,57.2%,90.2%,46.2%,73.1%,62.7%,92%,85.7%,93.1%,42%,76.4%,87.4%,82.3%,105%,68.6%
